High-throughput results (PubChem BioAssay)
Sampled rows, rich in hits. Any-hit rate of the full collection: about 1.5%.
SARS 3CLpro inh: SARS-CoV 3CLpro protease inhibitors, primary screen, biochemical, quenched FRET; actives 0.14% (n = 290,000); inhibition, % at 6 µM; Replicase polyprotein 1ab (Severe acute respiratory syndrome coronavirus), P0C6X7; AID 1706, 2009; recombinant SARS-CoV 3CLpro, quenched FRET peptide cleavage; in the data active means inhibition above about 12%
VHR inh abs: VHR1 phosphatase inhibitors, primary screen, biochemical, absorbance, uHTS; inhibition, % at 13.3 µM; recombinant VHR phosphatase, pNPP absorbance; Dual specificity protein phosphatase 3 (Homo sapiens), P51452; actives 0.52% (n = 290,000); AID 1654, 2009; in the data active means inhibition above about 50%
Mtb hypoxia inh: PubChem AID 1159583; M. tuberculosis hypoxia-regulated fluorescent reporter, fluorescence; fluorescence inhibition, % (test concentration not listed); actives 0.1% (n = 300,000); in the data active means fluorescence inhibition mostly above about 23%, no sharp cut-off; inactive means mostly below about 17%
MazF activator: activators of E. coli MazEF toxin-antitoxin RNase, primary screen, biochemical, fluorescence, uHTS; Endoribonuclease toxin MazF (Escherichia coli (strain K12)), P0AE70; FAM/BHQ RNA-DNA oligo cleavage fluorescence, 5 h; activation, % at 20 µM; actives 0.32% (n = 350,000); in the data active means activation above about 50%
PrP UTR inh: inhibition of PrP 5' UTR reporter expression; cell-based PrP 5' UTR mRNA reporter, plate reader; inhibition, % (no concentration beside the values); actives 0.35% (n = 340,000); in the data active means inhibition above about 52%; further: 0 = median of the neutral control wells
PrPC TRFRET: inhibitors of human cell surface prion protein PrPC, primary screen, cell-based, TR-FRET | Major prion protein (Homo sapiens), P04156 | TR-FRET read-out | inhibition, % at 13.8 µM | actives 0.43% (n = 370,000) | AID 720596, 2013; in the data active means inhibition above about 24%; further: 0% = median of the test wells and 100% = reference compound wells
PrPC TRFRET cf: confirmation of inhibitors of cell surface human prion protein, confirmation, cell-based, TR-FRET; shares compounds with PrPC TRFRET; cell surface PrPC level; inhibition, % at 13.8 µM; actives 65% (n = 1,500); AID 743200, 2013; in the data active means inhibition above about 25%
LD9 tox: cytotoxicity in LD9 cells, cytotoxicity control for cell surface PrPc inhibitor project, cell-based, luminescence, high throughput; shares compounds with PrPC TRFRET; luminescence viability; inhibition, % at 13.8 µM; actives 29% (n = 1,500); in the data active means inhibition above about 9.5%
An asterisk follows results filed as active.

For Nc1ccc(Nc2nc(-c3cc4ccccc4oc3=O)cs2)cc1 the results were SARS 3CLpro inh 0.2, VHR inh abs 26.1, Mtb hypoxia inh 15.3, MazF activator -10.3, PrP UTR inh -92.8 and PrPC TRFRET 0.7.
Screening CN(CC(=O)Nc1cccc(S(=O)(=O)N2CCOCC2)c1)CC(=O)Nc1ccc(Cl)c(C(F)(F)F)c1 returned Mtb hypoxia inh -0.9, MazF activator -7.9, PrP UTR inh -34.2, PrPC TRFRET 24.6*, PrPC TRFRET cf 22.2 and LD9 tox 3.0.
Cc1ccc(CN2C(Cc3ccccc3)C(=O)CS2(=O)=O)cc1 (stereo unspecified) was read as Mtb hypoxia inh 5.8.
Screening COC(=O)C(Cc1ccccc1)NC(=O)OC1C(=O)c2ccc(OC)cc2OC1c1ccc2c(c1)OCO2 (stereo unspecified) returned Mtb hypoxia inh -7.9.
For CCN(CC)c1ccc(C=NNC(=O)CC(C)C)cc1 the results were Mtb hypoxia inh 5.6.
`CCOC(=O)NC(=O)CSc1ccccn1` gave SARS 3CLpro inh -4.0, VHR inh abs 6.3, Mtb hypoxia inh 6.1, MazF activator -2.8, PrP UTR inh -19.9 and PrPC TRFRET 2.1.
COC(=O)C1=C(c2cc3ccccc3s2)CC2CCC1N2C(=O)NC(C)C (stereo unspecified) was read as Mtb hypoxia inh 5.6.
CC(C)C(CO)NC(=O)c1ccc2c3n(nc2c1)-c1ccccc1CO3 (stereo unspecified) was read as Mtb hypoxia inh 2.1.
COC(=O)c1sc(NC(=S)NNC(=O)c2c(Br)c(C)nn2C)c(C(=O)OC)c1C was read as SARS 3CLpro inh 2.0, VHR inh abs 40.0, Mtb hypoxia inh 10.7, MazF activator 0.8, PrP UTR inh -4.6, PrPC TRFRET 131.9*, PrPC TRFRET cf 146.1* and LD9 tox -3.5.
For Cc1cc2ccccc2n1CCNC(=O)C1CCCCC1 the results were SARS 3CLpro inh 4.5, VHR inh abs -14.6, Mtb hypoxia inh 5.5, MazF activator -5.2, PrP UTR inh -21.1, PrPC TRFRET 36.2*, PrPC TRFRET cf 10.9 and LD9 tox -1.8.
Oc1ccc(/C=N/Nc2nccnc2Cl)c(O)c1 was read as SARS 3CLpro inh 1.1, VHR inh abs 16.1, MazF activator 9.0, PrP UTR inh -1.1, PrPC TRFRET 24.7*, PrPC TRFRET cf 33.2* and LD9 tox 23.9*.
O=C(NC(CO)(CO)CO)c1coc(=O)c(Br)c1 was read as SARS 3CLpro inh 4.0, VHR inh abs 13.6, Mtb hypoxia inh 13.0, MazF activator 8.0, PrP UTR inh -4.9, PrPC TRFRET 45.8*, PrPC TRFRET cf -4.5 and LD9 tox -3.6.
For Cc1ccc(NC(=S)Nc2ccc(OC(F)F)c(Cl)c2)cc1Cl the results were SARS 3CLpro inh 0.3, VHR inh abs 8.2, Mtb hypoxia inh 2.7, MazF activator 8.9, PrP UTR inh -27.6 and PrPC TRFRET 8.2.
For C=CCN1C(=O)C(=C2Sc3ccccc3N2C)SC1=Nc1c(C)n[nH]c1C the results were Mtb hypoxia inh -5.3.
Screening COc1ccc2ccccc2c1/C=N/NC(=O)c1cccc([N+](=O)[O-])c1 returned SARS 3CLpro inh -4.8, VHR inh abs 15.5, MazF activator 6.7, PrP UTR inh -22.6, PrPC TRFRET 26.2*, PrPC TRFRET cf -0.6 and LD9 tox -8.7.
CCOC(=O)C1=C(C)N=c2sc(=Cc3ccc(OCC(=O)O)c(OC)c3)c(=O)n2C1c1ccc(OC)cc1 (stereo unspecified) was read as Mtb hypoxia inh -4.7.
`CCOC(=O)C(=CNCC(=O)O)C(=O)OCC` gave SARS 3CLpro inh 1.2, VHR inh abs 30.2, Mtb hypoxia inh 2.9, MazF activator -0.1, PrP UTR inh -10.7 and PrPC TRFRET 3.5.
For CC(C)C1Cc2ccccc2-c2[nH]c(=S)[nH]c(=O)c21 (stereo unspecified) the results were Mtb hypoxia inh 12.3, MazF activator 9.9, PrPC TRFRET 75.1*, PrPC TRFRET cf 94.1* and LD9 tox -5.1.
`Oc1oc(-c2ccccc2)nc1C=Nc1ccccc1` gave SARS 3CLpro inh 1.5, VHR inh abs 8.2, Mtb hypoxia inh 2.1, MazF activator 5.2, PrP UTR inh -89.5 and PrPC TRFRET -0.8.
COCCCNc1ccn2nc(-c3ccc(OCc4ccccc4)cc3)cc2n1 was read as PrPC TRFRET 41.6*, PrPC TRFRET cf 29.6* and LD9 tox 1.9.
O=C(Cc1ccccc1)Nc1cccc(NC(=O)c2cccs2)c1 was read as SARS 3CLpro inh 5.6, VHR inh abs 12.0, Mtb hypoxia inh 10.0, MazF activator 4.7, PrP UTR inh -11.1, PrPC TRFRET 31.6*, PrPC TRFRET cf 16.9 and LD9 tox -5.0.
Screening CCC(C)C(=O)Nc1cc(C(=O)OC)ccc1C(=O)OC (stereo unspecified) returned SARS 3CLpro inh 4.2, VHR inh abs 10.4, Mtb hypoxia inh -5.5, MazF activator -1.0 and PrP UTR inh -18.3.
`COC(=O)c1ccc(CN2C(=O)c3ccccc3C2=O)cc1` gave SARS 3CLpro inh 0.5, VHR inh abs 38.8, Mtb hypoxia inh 16.3, MazF activator -2.8, PrP UTR inh -21.5 and PrPC TRFRET -1.9.
Screening CC(C)C(=O)NC(c1cccc([N+](=O)[O-])c1)c1ccc2cccnc2c1O (stereo unspecified) returned SARS 3CLpro inh 1.5, VHR inh abs 12.1, Mtb hypoxia inh 8.6, MazF activator 4.4, PrP UTR inh 22.4, PrPC TRFRET 29.0*, PrPC TRFRET cf 21.7 and LD9 tox 28.1*.
For N#Cc1c(-c2ccccc2)nc(SCC(=O)Nc2ccccc2)[nH]c1=O the results were SARS 3CLpro inh -1.3, VHR inh abs -21.6, Mtb hypoxia inh -2.1, MazF activator -5.0, PrP UTR inh -11.3, PrPC TRFRET 27.7*, PrPC TRFRET cf 39.4* and LD9 tox -5.0.
Screening CCCCNC(=O)CSc1nc(Cc2ccccc2)nc2ccccc12 returned SARS 3CLpro inh 0.0, VHR inh abs 49.1, Mtb hypoxia inh 11.1, MazF activator -21.2, PrP UTR inh -14.9, PrPC TRFRET 28.5*, PrPC TRFRET cf 38.1* and LD9 tox -6.2.
For CCOC1OC(C(=O)NC2CC2)=CC(C2CCCCC2)C1CCCO (stereo unspecified) the results were Mtb hypoxia inh -5.8.
